Screening results: PubChem BioAssay, National Center for Advancing Translational Sciences (NCATS)
Most compounds without a hit are left out; they make up all but 1.8% or so of the library.
rTrxR1 inhibitor: rat TrxR1 inhibition. actives 1% (n = 390,000). Potency, µM (top dose mostly 114 µM), for the others: top-dose activity change, negative = inhibition, usual class: inhibitors. recombinant rTrxR1, NADPH fluorescence consumption, selenite substrate. O89049; further: nearly all actives have a fitted effect of over 65% in size
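Rat TrxR1 (90 nM in the dispensed reagent) was pre-reduced with 400 uM NADPH for 5 min at room temperature, then incubated with compound for 15 min. After 400 uM selenite was added, NADPH fluorescence (Ex 340/Em 450 nm) was followed for 8 min.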
VDR inhibitor: blocks the human vitamin D receptor; P11473; VDR-SRC2-3 peptide fluorescence polarization, 2 h; actives 0.93% (n = 400,000); Potency, µM, inactives show max response, negative = inhibition, most hits filed as inhibitors
Target sequence (P11473 whole entry, looked up): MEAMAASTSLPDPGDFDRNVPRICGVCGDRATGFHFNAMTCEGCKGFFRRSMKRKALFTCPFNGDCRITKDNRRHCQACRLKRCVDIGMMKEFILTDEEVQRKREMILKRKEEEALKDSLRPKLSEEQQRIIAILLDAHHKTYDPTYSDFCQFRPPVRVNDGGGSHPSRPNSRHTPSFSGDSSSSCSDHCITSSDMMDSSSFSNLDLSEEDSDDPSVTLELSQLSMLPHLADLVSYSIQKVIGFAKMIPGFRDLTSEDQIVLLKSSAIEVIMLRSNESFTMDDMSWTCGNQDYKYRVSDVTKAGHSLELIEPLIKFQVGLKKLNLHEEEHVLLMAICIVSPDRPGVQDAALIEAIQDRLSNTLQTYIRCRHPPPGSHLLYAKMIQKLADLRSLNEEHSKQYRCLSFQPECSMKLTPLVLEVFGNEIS
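Reagent solutions, kept cold and dark, are dispensed first; compounds are then pinned in at 23 nl, plates briefly spun, and incubated 2 h at ambient temperature. Inhibition of VDR–SRC2-3 peptide binding is read by fluorescence polarization.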
TrxR1 substrate: substrates of rat thioredoxin reductase 1; actives 0.01% (n = 390,000); Potency, µM (titrated, usually from 114 µM), for inactives: top-dose activity change, negative = substrate turnover; purified TrxR1 substrate turnover, NADPH consumption readout; further: nearly all actives have a fitted effect of over 50% in size
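Rat TrxR1, dispensed at 90 nM, was prereduced with 400 uM NADPH (final) for 5 min at ~22 deg C, then incubated with compound 15 min before 400 uM selenite. A first-read NADPH fluorescence drop versus no-compound background flagged substrates.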
GCN5L2 inh: inhibitors of human GCN5L2 histone acetyltransferase. Q92830. GCN5L2 HAT assay, ThioGlo1 CoA-SH fluorescence. Potency, µM (doses to about 58.9 µM), without a hit: at the top dose activity change, negative = inhibition, hits mostly inhibitors. actives 0.21% (n = 390,000)
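Enzyme at 20nM final was mixed with library compounds for 15 min at room temperature. Peptide H3(1-25) at 75uM, acetyl-CoA at 70uM and ThioGlo1 at 50uM were then added. Plates were read immediately and after 20 min (Ex340nm/Em540nm).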
The depositor's hits bear a star; ! = not active in a repeat; [ ] = dose if it differs, or a comment. The call rests on the fitted dose curve; in most records, active means well fitted curve in the direction sought with a large enough effect; inconclusive means small, poorly fitted or top-dose-only effect, or another doubt; inactive means no such curve, though single readings can be large; an effect the other way counts as inactive or inconclusive. On the % scale 0 is the no-effect control and ±100 the full control effect; potency means the concentration at half of the fitted maximal effect.

How did COC(=O)C(O)C(O)(CCC(C)C)C(=O)OC1C(OC)=CC23CCCN2CCc2cc4c(cc2C13)OCO4 (stereo not given) do in these assays?
VDR inhibitor: 4.4%; GCN5L2 inh: 11.6%

Results for CCN1C(=O)NC(=O)/C(=C\c2cn(CC(=O)O)c3ccccc23)C1=O ?
GCN5L2 inh: -16.7%

What do the screens show for `Oc1cccc[c]1[Hg][Cl]`?
VDR inhibitor: 5.01µM*; GCN5L2 inh: 0.0891µM*

How did O=C1NC(=O)N(c2ccc(Br)cc2)C(=O)/C1=C/c1ccsc1 do in these assays?
rTrxR1 inhibitor: inconclusive; VDR inhibitor: 44.7µM*; TrxR1 substrate: -0.7%; GCN5L2 inh: -3.2%

What do the screens show for `CCOP(=S)(OCC)SCSP(=S)(OCC)OCC`?
rTrxR1 inhibitor: -8.8%; VDR inhibitor: inconclusive; TrxR1 substrate: -10.1%

Results for CC(C)(O)[C@@H]1[C@H]2OC(=O)[C@@H]1[C@]1(O)C[C@H]3O[C@]34C(=O)O[C@H]2[C@@]14C (tested in a mixture with another compound) ?
VDR inhibitor: -1.2%; GCN5L2 inh: -27.8%

How did C=CCC1C(=O)NC(=S)NC1=O do in these assays?
rTrxR1 inhibitor: -6.7%[57.1 µM]; VDR inhibitor: 89.1µM*; TrxR1 substrate: -6.0%; GCN5L2 inh: -24.7%

Results for O=C(O)Cc1cnc[nH]1 ?
rTrxR1 inhibitor: inconclusive; VDR inhibitor: 4.2%; TrxR1 substrate: 4.1%[57.1 µM]; GCN5L2 inh: 4.4%

How did CCCCCCCCCCCCCCCCOC[C@@H](O)COP(=O)([O-])OCC[N+](C)(C)C do in these assays?
VDR inhibitor: 4.5%; GCN5L2 inh: -2.9%

How did CN(CCOc1ccc(C=C2C(=O)NC(=O)NC2=O)cc1)c1ccccn1 do in these assays?
rTrxR1 inhibitor: inconclusive; VDR inhibitor: inconclusive; TrxR1 substrate: 12.7%; GCN5L2 inh: -13.6%

Results for CC(C)=CCCC1(C)C=Cc2c(O)c3c(c(CC=C(C)C)c2O1)OC12C(CC4CC1C(C)(C)OC2(C/C=C(/C)C(=O)O)C4O)C3=O (stereo not given) ?
VDR inhibitor: 50.1µM*; GCN5L2 inh: inconclusive

What do the screens show for `CC[N+](CC)(CC)CCOc1cccc(OCC[N+](CC)(CC)CC)c1OCC[N+](CC)(CC)CC`?
rTrxR1 inhibitor: 11.3%[57.1 µM]; VDR inhibitor: 8.9%; TrxR1 substrate: inconclusive; GCN5L2 inh: 12.6µM*

What do the screens show for `O=C(O)[C@@H]1Cc2[nH]cnc2C(c2cccnc2)N1` (stereo not given in full)?
VDR inhibitor: -2.7%

How did CCc1ccccc1N1C(=O)/C(=C/c2ccc(N3CCN(C)CC3)o2)C(=O)NC1=S do in these assays?
rTrxR1 inhibitor: inconclusive; VDR inhibitor: -5.4%; TrxR1 substrate: -14.3%; GCN5L2 inh: 0.5%

What do the screens show for `CC(C)[C@H](NC(=O)[C@H](CC(=O)O)NC(=O)[C@H](Cc1ccccc1)NC(=O)[C@@H](C)NC(=O)[C@@H](N)Cc1ccc(O)cc1)C(=O)N[C@H](C(=O)NCC(N)=O)C(C)C`?
VDR inhibitor: 8.9%; GCN5L2 inh: 48.7%

What do the screens show for `Cc1cc2c(C(C)C)c(O)c(O)c(C=O)c2c(O)c1-c1c(C)cc2c(C(C)C)c(O)c(O)c(C=O)c2c1O`?
rTrxR1 inhibitor: 39.8µM*; VDR inhibitor: 6.31µM*; TrxR1 substrate: inconclusive; GCN5L2 inh: 7.94µM*

What do the screens show for `CCN(CC)C(=O)c1ccc2c(c1)C1C(Cl)C(Sc3ccccc3[N+](=O)[O-])CC1C(C(=O)O)N2` (stereo not given)?
rTrxR1 inhibitor: 50.1µM*; VDR inhibitor: 2.1%; TrxR1 substrate: 4.1%; GCN5L2 inh: 12.6µM*

How did CCCCCCCCCCCCCCOS(=O)(=O)O do in these assays?
VDR inhibitor: 28.2µM*; GCN5L2 inh: 8.91µM*

Results for CN1C(=O)CCS(=O)(=O)[C@@H]1c1ccc(Cl)cc1 ?
VDR inhibitor: 0.1%; GCN5L2 inh: 3.0%[21.4 µM]

What do the screens show for `NC1CCCC[C@H]1N` (stereo not given in full)?
VDR inhibitor: 3.0%; GCN5L2 inh: 4.2%

Results for Brc1c(NC2=NCCN2)ccc2nccnc12 ?
rTrxR1 inhibitor: inconclusive; VDR inhibitor: 44.7µM*; TrxR1 substrate: inconclusive; GCN5L2 inh: -5.2%

What do the screens show for `O=C1C2CC=CCC2C(=O)N1SC(Cl)(Cl)Cl` (stereo not given)?
VDR inhibitor: 3.98µM*; GCN5L2 inh: inconclusive

What do the screens show for `O=C1OC(c2cc(I)c(O)c(I)c2)(c2cc(I)c(O)c(I)c2)c2ccccc21`?
VDR inhibitor: 20µM*; GCN5L2 inh: 8.91µM*

How did CC(C)c1cc2c(c(O)c1O)[C@]1(C(=O)O)CCCC(C)(C)C1CC2 (stereo not given in full) do in these assays?
VDR inhibitor: 44.7µM*; GCN5L2 inh: -6.2%

How did O=C1NC(=O)N(CCC2=CCCCC2)C(=O)/C1=C/c1cccs1 do in these assays?
rTrxR1 inhibitor: 7.94µM*; VDR inhibitor: inconclusive; TrxR1 substrate: 3.6%[57.1 µM]; GCN5L2 inh: -10.4%

What do the screens show for `CNC1=CN(O)C(c2ccccc2)=c2cc(Cl)ccc2=N1`?
VDR inhibitor: inconclusive; GCN5L2 inh: -5.3%

Results for O=C1NC(=O)C(=Cc2ccc(SC3CCCCC3)o2)C(=O)N1 ?
rTrxR1 inhibitor: inconclusive; VDR inhibitor: inconclusive; TrxR1 substrate: -2.8%; GCN5L2 inh: -24.4%

How did CC(C)C[C@H](NC(=O)CNC(=O)[C@H](CCC(N)=O)NC(=O)[C@H](Cc1ccc(O)cc1)NC(=O)[C@@H](NC(=O)[C@H](Cc1ccc(O)cc1)NC(=O)CNC(=O)[C@@H](N)CCCN=C(N)N)C(C)C)C(=O)O do in these assays?
VDR inhibitor: 12.5%; GCN5L2 inh: 38.3%

Results for C[C@@H](N)Cc1cnc[nH]1 ?
rTrxR1 inhibitor: 26.2%[57.1 µM]; VDR inhibitor: 79.4µM*!; TrxR1 substrate: 13.8%[57.1 µM]; GCN5L2 inh: -8.6%

Results for COc1cc(/C=C2\C(=O)NC(=O)N(c3ccccc3)C2=O)cc(OC)c1OC ?
rTrxR1 inhibitor: inconclusive; VDR inhibitor: inconclusive; TrxR1 substrate: 12.5%[57.1 µM]; GCN5L2 inh: -26.5%

What do the screens show for `CCOc1ccc(NC(=O)c2cc3c(C)nn(-c4ccccc4)c3s2)cc1`?
rTrxR1 inhibitor: 42.7%; VDR inhibitor: -1.4%; TrxR1 substrate: 36.1%; GCN5L2 inh: 1.5%

What do the screens show for `CC[C@@]1(O)C(=O)OCc2c1cc1n(c2=O)Cc2cc3cc(O)ccc3nc2-1`?
VDR inhibitor: 0.3%; GCN5L2 inh: inconclusive

What do the screens show for `Cc1ccccc1C(=O)NC(Oc1ccccc1)C(Cl)(Cl)Cl` (stereo not given)?
rTrxR1 inhibitor: -5.2%[57.1 µM]; VDR inhibitor: -3.9%; TrxR1 substrate: 6.4%[57.1 µM]; GCN5L2 inh: -2.4%

Results for O=C(O)Cn1cc(/C=C2\C(=O)NC(=O)N(Cc3ccco3)C2=O)c2ccccc21 ?
rTrxR1 inhibitor: 31.6µM*; VDR inhibitor: inconclusive; TrxR1 substrate: -21.8%; GCN5L2 inh: -10.9%
